# Measured values reported in PubChem BioAssay.
# Active and inactive are the calls of the source.
# What was measured:
# [1] = optical density shifts of acrAB sulA E. coli – strain DRC41, OD650, 48 h, E. coli filamentation inducer project, primary screen (AID 1152); settings: higher = more signal, called active from +8 up or from −8 down;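 note: E. coli MC1000 strain DRC41 lacking acrAB efflux pump and sulA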
# [2] = probe aLefty1 binding on compound microarray – biochemical, small-molecule microarray, 635/667 nm fluorescence, primary screen (AID 1153); settings: higher = more signal;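 note: score merges spot fluorescence with signal-to-noise ratio from the scanned slide images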
# [3] = plasmodial surface anion channel blockers, osmotic lysis – cell-based, P. falciparum Indochina, OD700, 1 h, primary screen (AID 1154); settings: P. falciparum Indochina infected RBC osmotic lysis, higher = more signal, called active from +8 up or from −8 down
# [4] = plasmodial surface anion channel blockers, osmotic lysis – cell-based, P. falciparum Indochina, OD700, 2 h, primary screen (AID 1155);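 note: lysis reports solute entry through the parasite surface anion channel PSAC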; settings: P. falciparum Indochina infected erythrocytes, higher = more signal, called active from +8 up or from −8 down
# [5] = changes in parasitized red cell lysis, either direction – P. falciparum Indochina, OD700, 3 h, PSAC antagonist project, primary screen (AID 1156); settings: P. falciparum-infected erythrocytes, osmotic lysis, higher = more signal, called active from +8 up or from −8 down
# [6] = plasmodial surface anion channel blockers, osmotic lysis – cell-based, P. falciparum Indochina, OD700, 18 h, primary screen (AID 1157); settings: P. falciparum Indochina infected erythrocytes, osmotic lysis OD700, 18 h; higher = more signal, called active from +8 up or from −8 down
# [7] = S6 kinase pathway phospho-S6 level changes – cell-based, A549, cytoblot, luminescence, serum-stimulated, primary screen (AID 1158); settings: 5 h, higher = more signal;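 note: serum-stimulated A549 lung adenocarcinoma cells; signal is phosphorylated S6 detected by cytoblot immunostaining with HRP secondary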
# [8] = molecular target: NADPH oxidase 2 (Homo sapiens) (UniProt P04839); assay: compounds shifting NOX2 Amplex Red fluorescence – cell-based, HEK293-NOX2, PMA-stimulated, NOX inhibitor project, primary screen (AID 1159); settings: 45 min, higher = more signal, called active from +8 up or from −8 down; note: test concentration not given here
# Sequence of NADPH oxidase 2 (Homo sapiens) (P04839 whole entry, looked up): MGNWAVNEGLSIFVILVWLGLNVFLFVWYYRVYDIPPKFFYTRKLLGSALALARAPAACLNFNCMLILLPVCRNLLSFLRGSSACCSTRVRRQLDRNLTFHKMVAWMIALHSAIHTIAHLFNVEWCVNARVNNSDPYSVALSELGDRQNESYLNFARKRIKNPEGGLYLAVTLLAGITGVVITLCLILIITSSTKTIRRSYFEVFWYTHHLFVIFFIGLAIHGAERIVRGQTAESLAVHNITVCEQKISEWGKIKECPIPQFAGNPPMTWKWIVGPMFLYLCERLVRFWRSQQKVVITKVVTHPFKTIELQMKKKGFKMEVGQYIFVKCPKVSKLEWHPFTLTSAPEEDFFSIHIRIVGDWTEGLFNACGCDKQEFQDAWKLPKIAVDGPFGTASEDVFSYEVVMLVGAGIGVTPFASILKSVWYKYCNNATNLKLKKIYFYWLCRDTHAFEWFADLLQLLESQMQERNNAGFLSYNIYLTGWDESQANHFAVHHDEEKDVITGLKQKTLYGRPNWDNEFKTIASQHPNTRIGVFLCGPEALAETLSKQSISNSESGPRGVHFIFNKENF
# [9] = molecular target: NADPH oxidase 4 (Homo sapiens) (UniProt Q9NPH5); assay: compounds shifting NOX4 Amplex Red fluorescence – cell-based, HEK293-NOX4, tetracycline-induced, NOX inhibitor project, primary screen (AID 1160); settings: HEK293-NOX4, Amplex Red H2O2 fluorescence, 45 min; higher = more signal, called active from +8 up or from −8 down
# Sequence of NADPH oxidase 4 (Homo sapiens) (Q9NPH5 whole entry, looked up): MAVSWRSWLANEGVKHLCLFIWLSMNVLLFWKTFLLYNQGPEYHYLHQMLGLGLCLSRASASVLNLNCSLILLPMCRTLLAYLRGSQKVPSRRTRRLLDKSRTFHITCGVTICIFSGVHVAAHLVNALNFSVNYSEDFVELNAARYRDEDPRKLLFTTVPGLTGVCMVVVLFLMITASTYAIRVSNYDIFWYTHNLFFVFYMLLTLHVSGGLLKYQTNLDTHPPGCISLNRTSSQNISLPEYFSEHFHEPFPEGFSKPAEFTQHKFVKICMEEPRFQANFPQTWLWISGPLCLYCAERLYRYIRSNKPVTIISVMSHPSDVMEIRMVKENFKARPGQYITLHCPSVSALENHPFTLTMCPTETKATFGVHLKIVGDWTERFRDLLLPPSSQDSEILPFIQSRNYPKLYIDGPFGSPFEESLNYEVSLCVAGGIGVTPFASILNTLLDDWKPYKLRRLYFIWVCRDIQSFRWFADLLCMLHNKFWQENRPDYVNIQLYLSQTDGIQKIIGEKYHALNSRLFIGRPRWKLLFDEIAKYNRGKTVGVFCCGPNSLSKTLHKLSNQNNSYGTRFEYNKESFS
# [10] = molecular target: NADPH oxidase 5 (Homo sapiens) (UniProt Q96PH1); assay: compounds shifting NOX5 Amplex Red fluorescence – cell-based, HEK293-NOX5, NOX inhibitor project, primary screen (AID 1161); settings: HEK293-NOX5, ionomycin, 45 min, higher = more signal
# Sequence of NADPH oxidase 5 (Homo sapiens) (Q96PH1 whole entry, looked up): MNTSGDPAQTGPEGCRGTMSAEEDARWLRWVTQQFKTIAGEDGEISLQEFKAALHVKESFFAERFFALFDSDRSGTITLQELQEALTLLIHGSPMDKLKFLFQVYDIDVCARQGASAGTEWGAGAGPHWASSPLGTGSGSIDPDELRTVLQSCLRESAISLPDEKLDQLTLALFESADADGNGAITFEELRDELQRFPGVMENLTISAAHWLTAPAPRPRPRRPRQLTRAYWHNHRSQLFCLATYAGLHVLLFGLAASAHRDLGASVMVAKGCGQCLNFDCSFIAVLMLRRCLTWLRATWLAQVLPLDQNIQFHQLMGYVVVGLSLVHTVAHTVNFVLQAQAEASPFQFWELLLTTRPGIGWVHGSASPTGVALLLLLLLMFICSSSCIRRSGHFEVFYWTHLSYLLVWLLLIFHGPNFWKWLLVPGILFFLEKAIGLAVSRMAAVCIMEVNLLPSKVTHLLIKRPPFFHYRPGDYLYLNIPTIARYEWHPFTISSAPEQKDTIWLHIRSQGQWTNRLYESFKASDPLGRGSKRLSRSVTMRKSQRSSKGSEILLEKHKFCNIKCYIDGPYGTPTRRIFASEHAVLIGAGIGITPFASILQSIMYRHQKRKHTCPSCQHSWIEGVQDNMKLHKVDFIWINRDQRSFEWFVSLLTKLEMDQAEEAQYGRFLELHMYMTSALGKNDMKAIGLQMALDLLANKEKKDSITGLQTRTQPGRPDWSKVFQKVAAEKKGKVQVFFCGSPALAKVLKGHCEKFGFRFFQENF
# [11] = compound effects on lung adenocarcinoma cell viability – A549, calcein-AM fluorescence, 48 h, basal, profiling panel (AID 1162); settings: higher = more signal; note: test concentration not given here
# [12] = compound effects on differentiated 3T3-L1 adipocyte viability – cell-based, 3T3-L1 adipocytes, calcein-AM fluorescence, 48 h, basal, profiling panel (AID 1163); settings: 3T3-L1 adipocytes viability, higher = more signal; note: test concentration not given here
# [13] = compound effects on hepatocellular carcinoma cell viability – HepG2, calcein-AM fluorescence, 48 h, basal, profiling panel (AID 1164); settings: higher = more signal; note: test concentration not given here
# [14] = compound effects on multiple myeloma cell viability – MM1S, calcein-AM fluorescence, 48 h, basal, profiling panel (AID 1165); settings: higher = more signal;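 note: viability of MM1S multiple myeloma cells under basal unstimulated conditions; test concentration not given here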
# [15] = calcein-AM signal in unstimulated myeloma cells – cell-based, calcein-AM fluorescence, 48 h, PK04 Diversity Set, profiling panel (AID 1166); settings: RPMI8226 myeloma viability, higher = more signal;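 note: cells grown under basal conditions without added stimulus; test concentration not given here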
# [16] = JC-1 mitochondrial signal, unstimulated HepG2 cells – cell-based, JC-1 fluorescence, 24 h, 100 nL compound, profiling panel (AID 1167); settings: HepG2 mitochondrial potential, higher = more signal; note: test concentration not given here
# [17] = JC-1 mitochondrial signal, unstimulated adipocytes – cell-based, JC-1 fluorescence, 3T3-L1 adipocytes, 24 h, 100 nL compound, profiling panel (AID 1168); settings: JC-1 mitochondrial fluorescence, higher = more signal, called active from +8 up or from −8 down; note: test concentration not given here
# [18] = JC-1 mitochondrial signal, unstimulated myeloma cells – cell-based, JC-1 fluorescence, RPMI8226, 24 h, 100 nL compound, profiling panel (AID 1169); settings: JC-1 mitochondrial potential fluorescence, higher = more signal; note: test concentration not given here
# [19] = JC-1 mitochondrial signal, unstimulated MM1S myeloma – cell-based, JC-1 fluorescence, 24 h, 100 nL compound, profiling panel (AID 1170); settings: MM1S mitochondrial potential, higher = more signal; note: test concentration not given here
# [20] = resazurin metabolic signal in A549 cells – cell-based, resazurin fluorescence, 24 h, PK04 Diversity Set, profiling panel (AID 1171); settings: A549 viability, higher = more signal, called active from +8 up or from −8 down; note: test concentration not given here
Compound,z-score [1],composite z-score [2],z-score [3],z-score [4],z-score [5],z-score [6],z-score [7],z-score [8],z-score [9],z-score [10],z-score [11],z-score [12],z-score [13],z-score [14],z-score [15],z-score [16],z-score [17],z-score [18],z-score [19],z-score [20]
CC(C)CN1C(=O)[C@@]2(Cc3ccccc31)c1ccccc1C(=O)N(C1CCCCC1)[C@H]2c1ccc(CO)cc1,1.83 (inactive),-0.101,0.838 (inactive),-0.528 (inactive),-0.0544 (inactive),-1.24 (inactive),2.22,-0.236 (inactive),-1.31 (inactive),0.441,0.572,1.86,0.502,0.845,-0.0832,-0.178,0.938 (inactive),-0.6,0.00808,0.148 (inactive)
Cc1ccc(S[C@]2(C(=O)NC(C)C)CC(=O)N(C3Cc4ccccc4C3)[C@@H]2c2ccc(CO)cc2)cc1,-0.415 (inactive),-0.357,2.26 (inactive),-0.862 (inactive),1.04 (inactive),-1.88 (inactive),1.95,0.0257 (inactive),-0.029 (inactive),-0.927,0.0188,2.29,0.0794,0.549,-1.02,0.0355,-0.636 (inactive),0.758,0.643,-0.0208 (inactive)
C=C(COC)/C(=C/C[C@@H](OC(=O)c1ccncc1)c1ccc(OCCO)cc1)c1cc(C(=O)OC)ccc1OC,2.31 (inactive),0.0686,14.6 (active),0.629 (inactive),1.35 (inactive),-1.53 (inactive),0.866,1.98 (inactive),2.24 (inactive),-0.63,1.13,1.51,0.183,-0.312,0.93,2.48,1.79 (inactive),0.116,0.487,1.6 (inactive)
O=C1c2ccccc2[C@](Cc2ccccc2I)(C(=O)O)[C@H](c2ccc(CO)cc2)N1C1CCCCC1,2.84 (inactive),0.138,3.72 (inactive),0.525 (inactive),0.974 (inactive),-0.339 (inactive),2.86,1.06 (inactive),-0.737 (inactive),-0.473,0.0699,2.82,-0.0275,0.832,-3.14,0.0952,-0.641 (inactive),-0.193,0.148,1.07 (inactive)
COC(=O)C[C@H]1O[C@]2(C(=O)N(C)c3ccccc32)[C@@H](C)[C@@H]1[Si](C)(C)c1ccc(OC)cc1,2.42 (inactive),-0.139,2.79 (inactive),-1.17 (inactive),-0.168 (inactive),-2.34 (inactive),1.11,0.0822 (inactive),0.345 (inactive),-0.451,-0.437,2.54,-0.125,-0.128,-2.98,0.441,1.24 (inactive),-0.636,1.05,-0.767 (inactive)
CO[C@H]1COC(=O)[C@H](C)NC(=O)CC=C[C@@H](C)[C@H](NS(=O)(=O)c2ccc(C)cc2)COC(=O)[C@@H](OCc2ccccc2)C=C[C@@H]1C,0.117 (inactive),-0.303,0.655 (inactive),0.637 (inactive),0.416 (inactive),-0.14 (inactive),0.215,1.4 (inactive),0.815 (inactive),0.2,0.0987,0.901,0.0331,-0.31,0.102,1.04,0.315 (inactive),-0.729,1.02,0.559 (inactive)
CCCC/C=C/[C@H]([C@@H](O)Cc1ccccc1)N(CC#Cc1ccccc1)Cc1ccccc1Br,2.99 (inactive),-0.0061,2.63 (inactive),1.29 (inactive),-0.0195 (inactive),0.522 (inactive),0.108,-0.424 (inactive),0.426 (inactive),-0.622,1.44,-0.0982,0.632,0.558,0.0649,0.427,0.519 (inactive),-0.462,-0.435,2.84 (inactive)
CO[C@]12C=C(Br)[C@@H](C[C@@H]1c1ccccc1)[C@@]1(CO1)C2=O,2.36 (inactive),0.166,-0.0452 (inactive),-0.698 (inactive),0.422 (inactive),-1.7 (inactive),0.716,0.575 (inactive),0.625 (inactive),0.339,-1.08,1.18,-1.08,-2.34,-1.62,-0.143,1.12 (inactive),-0.376,0.0484,-0.446 (inactive)
CCOC(=O)C[C@H]1[C@H](OC(=O)c2cc3ccccc3oc2=O)[C@@H](NC(=O)c2ccc3ccccc3c2)c2cc(OCCCO)ccc2N1C(=O)c1ccc2ccccc2n1,2.1 (inactive),0.19,11.1 (active),1.42 (inactive),0.865 (inactive),0.868 (inactive),0.63,0.985 (inactive),0.873 (inactive),2.17,0.418,1.48,-0.0664,0.555,0.167,0.158,-0.0237 (inactive),-0.233,0.197,-0.194 (inactive)
